Legend:
Assay in all cases: log2 ratio of Biotin-Ahx-Ub-VS probe labelling (compound/DMSO); higher = less target engagement, active = hit call of the paper (q ≤ 0.05, log2 ratio ≤ -1)
Details in all cases: treatment time: 3 h
[1] = compound: CCC1N(CCc2sccc12)C(=O)CCl
Method in brief: (§1)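 Compound at 50 or 200 µM, or DMSO, was applied for 3 h in triplicate to HEK293T lysate (495 µg per sample, Tris/CHAPS/IGEPAL buffer with protease inhibitors), after which Biotin-Ahx-Ub-VS was added at 0.5 µM final for 1 h. The labelled DUBs were pulled down with NeutrAvidin, digested with LysC and trypsin, and run by diaPASEF LC-MS/MS. Ratios are averaged base-two logs of compound over DMSO from median-normalised label-free quantities by unpaired t-test, counting only proteins with at least 2 unique peptides.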

[2] = compound: CN1c2ccccc2C(CS1(=O)=O)NC(=O)CCl
Method in brief: as §1

[3] = compound: Cl.ClCC(=O)N1CCc2ncncc2C1
Method in brief: as §1

[4] = compound: Cl.Cn1ncc2C(CCCc12)NC(=O)CCl
Method in brief: as §1

[5] = compound: ClCC(=O)NC1CCOc2ccccc12
Method in brief: as §1

[6] = compound: ClCC(=O)NC1CCCc2ccccc12
Method in brief: (§2)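 Average ratios of compound to vehicle were obtained by unpaired t-test. Beforehand, 495 µg samples of HEK293T lysate in buffer with protease inhibitors were treated in triplicate with compound over a concentration series or vehicle for 3 h, then with 0.5 µM final Biotin-Ahx-Ub-VS for 1 h. Labelled deubiquitinases were NeutrAvidin-enriched, digested and quantified label-free by diaPASEF LC-MS/MS in Spectronaut, normalised to the global median. Values are log2 and cover proteins with at least two unique peptides.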

[7] = compound: ClCC(=O)N[C@@H]1CCCc2ccccc12
Method in brief: as §2

[8] = compound: ClCC(=O)N[C@H]1CCCc2ccccc12
Method in brief: as §2

[9] = compound: CCC1N(CCc2cc(OC)c(Cl)cc12)C(=O)CCl
Method in brief: as §1

[10] = compound: CCCC1N(CCc2cc(OC)c(OC)cc12)C(=O)CCl
Method in brief: as §1

Measured: log2 ratio of Biotin-Ahx-Ub-VS probe labelling

VCPIP1 (UniProt Q96JH7)
Chain of UniProt Q96JH7 (Q96JH7 whole entry): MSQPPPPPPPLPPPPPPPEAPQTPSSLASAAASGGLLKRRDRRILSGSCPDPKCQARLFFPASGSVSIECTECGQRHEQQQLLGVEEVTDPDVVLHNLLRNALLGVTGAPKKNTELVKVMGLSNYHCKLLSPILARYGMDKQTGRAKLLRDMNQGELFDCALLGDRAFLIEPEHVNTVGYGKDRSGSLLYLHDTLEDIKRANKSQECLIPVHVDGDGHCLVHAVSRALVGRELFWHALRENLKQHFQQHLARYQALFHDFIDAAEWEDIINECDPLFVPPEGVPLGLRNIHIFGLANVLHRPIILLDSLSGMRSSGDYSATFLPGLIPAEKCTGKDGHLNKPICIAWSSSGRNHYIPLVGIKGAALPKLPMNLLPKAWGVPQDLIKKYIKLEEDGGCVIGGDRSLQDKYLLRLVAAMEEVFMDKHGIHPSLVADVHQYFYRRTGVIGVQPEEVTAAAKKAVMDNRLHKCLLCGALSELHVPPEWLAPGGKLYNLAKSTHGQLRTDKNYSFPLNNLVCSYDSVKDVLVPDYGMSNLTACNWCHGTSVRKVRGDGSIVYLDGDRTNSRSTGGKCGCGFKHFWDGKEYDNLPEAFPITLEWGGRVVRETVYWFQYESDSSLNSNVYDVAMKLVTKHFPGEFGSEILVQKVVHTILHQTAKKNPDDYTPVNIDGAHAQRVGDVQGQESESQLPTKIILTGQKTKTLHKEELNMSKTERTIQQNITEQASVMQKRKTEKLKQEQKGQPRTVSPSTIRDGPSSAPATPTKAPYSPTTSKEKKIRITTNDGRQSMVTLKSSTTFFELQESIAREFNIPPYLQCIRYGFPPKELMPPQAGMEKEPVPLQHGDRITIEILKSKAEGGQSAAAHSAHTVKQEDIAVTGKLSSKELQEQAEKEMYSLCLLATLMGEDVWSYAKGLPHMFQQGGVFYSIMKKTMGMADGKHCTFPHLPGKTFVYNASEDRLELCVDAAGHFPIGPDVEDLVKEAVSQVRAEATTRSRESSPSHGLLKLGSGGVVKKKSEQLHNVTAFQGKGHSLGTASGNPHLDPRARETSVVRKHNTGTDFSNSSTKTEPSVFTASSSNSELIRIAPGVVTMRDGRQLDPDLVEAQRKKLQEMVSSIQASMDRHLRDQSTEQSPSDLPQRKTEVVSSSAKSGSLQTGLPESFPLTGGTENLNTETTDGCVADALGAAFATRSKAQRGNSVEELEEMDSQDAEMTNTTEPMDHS
inactive: [1]; compound concentration: 50uM -0.0812 | [1]; compound concentration: 200uM -0.216 | [2]; compound concentration: 50uM -0.772 | [3]; compound concentration: 50uM -0.0798 | [3]; compound concentration: 200uM -0.257 | [4]; compound concentration: 50uM -0.273 | [4]; compound concentration: 200uM -0.459 | [5]; compound concentration: 50uM -0.59 | [5]; compound concentration: 200uM -0.809 | [6]; compound concentration: 0.78uM -0.0601 | [6]; compound concentration: 1.56uM -0.043 | [6]; compound concentration: 3.13uM -0.312 | [6]; compound concentration: 6.25uM -0.126 | [6]; compound concentration: 12.5uM -0.217 | [6]; compound concentration: 25uM -0.282 | [6]; compound concentration: 50uM -0.514 | [6]; compound concentration: 100uM -0.706 | [7]; compound concentration: 0.78uM -0.284 | [7]; compound concentration: 1.56uM -0.221 | [7]; compound concentration: 3.13uM -0.211 | [7]; compound concentration: 6.25uM -0.266 | [7]; compound concentration: 12.5uM -0.486 | [7]; compound concentration: 25uM -0.463 | [7]; compound concentration: 50uM -0.588 | [7]; compound concentration: 100uM -0.763 | [8]; compound concentration: 0.78uM -0.0679 | [8]; compound concentration: 1.56uM -0.261 | [8]; compound concentration: 3.13uM -0.266 | [8]; compound concentration: 6.25uM -0.105 | [8]; compound concentration: 12.5uM -0.162 | [8]; compound concentration: 25uM -0.176 | [8]; compound concentration: 50uM -0.258 | [8]; compound concentration: 100uM -0.566 | [8]; compound concentration: 200uM -0.808 | [9]; compound concentration: 50uM -0.123 | [9]; compound concentration: 200uM -0.724 | [10]; compound concentration: 50uM -0.514 | [10]; compound concentration: 200uM -0.602
active: [2]; compound concentration: 200uM -1.25 | [6]; compound concentration: 200uM -1.18 | [7]; compound concentration: 200uM -1.11

UniProt Q8TE49
Chain of UniProt Q8TE49 (Q8TE49 whole entry): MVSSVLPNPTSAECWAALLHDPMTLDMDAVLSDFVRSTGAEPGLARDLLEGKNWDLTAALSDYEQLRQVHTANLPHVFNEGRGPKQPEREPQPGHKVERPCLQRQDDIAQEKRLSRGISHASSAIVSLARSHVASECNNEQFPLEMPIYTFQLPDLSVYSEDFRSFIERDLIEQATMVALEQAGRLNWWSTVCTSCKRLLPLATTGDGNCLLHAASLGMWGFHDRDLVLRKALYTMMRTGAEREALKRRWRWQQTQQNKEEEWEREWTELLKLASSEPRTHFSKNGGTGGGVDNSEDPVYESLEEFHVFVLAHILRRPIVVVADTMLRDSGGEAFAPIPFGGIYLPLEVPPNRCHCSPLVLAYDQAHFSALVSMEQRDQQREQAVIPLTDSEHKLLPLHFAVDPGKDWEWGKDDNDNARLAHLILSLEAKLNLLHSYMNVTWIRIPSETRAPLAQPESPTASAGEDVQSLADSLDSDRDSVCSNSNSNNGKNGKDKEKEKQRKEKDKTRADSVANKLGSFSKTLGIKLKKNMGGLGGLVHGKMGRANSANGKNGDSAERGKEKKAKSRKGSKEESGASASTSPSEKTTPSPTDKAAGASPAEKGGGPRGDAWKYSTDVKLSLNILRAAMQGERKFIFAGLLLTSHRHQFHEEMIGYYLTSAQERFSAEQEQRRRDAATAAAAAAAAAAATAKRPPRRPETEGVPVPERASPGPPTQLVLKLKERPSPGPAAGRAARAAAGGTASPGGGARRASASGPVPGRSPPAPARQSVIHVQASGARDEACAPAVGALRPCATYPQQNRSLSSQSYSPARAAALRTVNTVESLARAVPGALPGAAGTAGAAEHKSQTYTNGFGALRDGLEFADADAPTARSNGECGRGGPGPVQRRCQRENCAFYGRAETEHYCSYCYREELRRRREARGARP
inactive: [1]; compound concentration: 50uM -0.281 | [1]; compound concentration: 200uM -0.466 | [3]; compound concentration: 50uM -0.364 | [5]; compound concentration: 50uM -0.839 | [7]; compound concentration: 0.78uM -0.577 | [7]; compound concentration: 1.56uM -0.173 | [7]; compound concentration: 3.13uM -0.995 | [7]; compound concentration: 12.5uM -0.347 | [7]; compound concentration: 25uM -0.135 | [7]; compound concentration: 100uM -0.0704 | [8]; compound concentration: 0.78uM -1.04 | [8]; compound concentration: 12.5uM -0.835 | [9]; compound concentration: 50uM 0.126 | [10]; compound concentration: 50uM -0.481 | [10]; compound concentration: 200uM -1.23
active: [2]; compound concentration: 50uM -1.25 | [2]; compound concentration: 200uM -2.71 | [3]; compound concentration: 200uM -1.55 | [4]; compound concentration: 50uM -2.22 | [4]; compound concentration: 200uM -2.78 | [5]; compound concentration: 200uM -1.23 | [6]; compound concentration: 0.78uM -1.71 | [6]; compound concentration: 1.56uM -1.79 | [6]; compound concentration: 3.13uM -1.77 | [6]; compound concentration: 6.25uM -1.34 | [6]; compound concentration: 12.5uM -1.27 | [6]; compound concentration: 25uM -2.03 | [6]; compound concentration: 50uM -2.39 | [6]; compound concentration: 100uM -2.75 | [6]; compound concentration: 200uM -3.99 | [7]; compound concentration: 6.25uM -1.72 | [7]; compound concentration: 50uM -1.33 | [7]; compound concentration: 200uM -1.69 | [8]; compound concentration: 1.56uM -1.6 | [8]; compound concentration: 3.13uM -1.78 | [8]; compound concentration: 6.25uM -1.41 | [8]; compound concentration: 25uM -2.19 | [8]; compound concentration: 50uM -2.93 | [8]; compound concentration: 100uM -3.39 | [8]; compound concentration: 200uM -3.55 | [9]; compound concentration: 200uM -1.15

UniProt Q5T2D3
Chain of UniProt Q5T2D3 (Q5T2D3 whole entry): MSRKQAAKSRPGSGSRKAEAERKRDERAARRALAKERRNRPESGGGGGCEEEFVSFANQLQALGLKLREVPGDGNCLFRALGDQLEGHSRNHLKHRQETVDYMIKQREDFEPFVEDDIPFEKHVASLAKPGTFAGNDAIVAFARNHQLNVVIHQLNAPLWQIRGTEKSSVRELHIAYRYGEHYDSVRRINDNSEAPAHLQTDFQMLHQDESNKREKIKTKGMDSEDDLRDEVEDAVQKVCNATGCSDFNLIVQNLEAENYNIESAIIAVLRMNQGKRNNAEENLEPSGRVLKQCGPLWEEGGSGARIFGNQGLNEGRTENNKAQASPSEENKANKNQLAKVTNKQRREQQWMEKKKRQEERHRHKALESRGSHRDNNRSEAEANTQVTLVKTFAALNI
inactive: [1]; compound concentration: 50uM -0.152 | [1]; compound concentration: 200uM -0.102 | [2]; compound concentration: 50uM -0.294 | [2]; compound concentration: 200uM -0.292 | [3]; compound concentration: 50uM -0.0797 | [3]; compound concentration: 200uM -0.274 | [4]; compound concentration: 50uM -0.136 | [4]; compound concentration: 200uM 0.135 | [5]; compound concentration: 50uM -0.0283 | [5]; compound concentration: 200uM -0.137 | [6]; compound concentration: 0.78uM -0.198 | [6]; compound concentration: 1.56uM -0.0928 | [6]; compound concentration: 3.13uM -0.11 | [6]; compound concentration: 6.25uM -0.192 | [6]; compound concentration: 12.5uM -0.113 | [6]; compound concentration: 25uM 0.0408 | [6]; compound concentration: 50uM -0.0723 | [6]; compound concentration: 100uM -0.0612 | [6]; compound concentration: 200uM -0.179 | [7]; compound concentration: 0.78uM -0.153 | [7]; compound concentration: 1.56uM -0.131 | [7]; compound concentration: 3.13uM -0.0877 | [7]; compound concentration: 6.25uM -0.0936 | [7]; compound concentration: 12.5uM -0.0592 | [7]; compound concentration: 25uM -0.125 | [7]; compound concentration: 50uM -0.234 | [7]; compound concentration: 100uM -0.0551 | [7]; compound concentration: 200uM -0.296 | [8]; compound concentration: 0.78uM -0.237 | [8]; compound concentration: 1.56uM -0.21 | [8]; compound concentration: 3.13uM -0.232 | [8]; compound concentration: 6.25uM -0.0509 | [8]; compound concentration: 12.5uM 0.00779 | [8]; compound concentration: 25uM -0.0485 | [8]; compound concentration: 50uM 0.0602 | [8]; compound concentration: 100uM 0.0541 | [8]; compound concentration: 200uM -0.193 | [9]; compound concentration: 50uM 0.0656 | [9]; compound concentration: 200uM -0.0849 | [10]; compound concentration: 50uM -0.315 | [10]; compound concentration: 200uM -0.497

USP47 (UniProt Q96K76)
Chain of UniProt Q96K76 (Q96K76 whole entry): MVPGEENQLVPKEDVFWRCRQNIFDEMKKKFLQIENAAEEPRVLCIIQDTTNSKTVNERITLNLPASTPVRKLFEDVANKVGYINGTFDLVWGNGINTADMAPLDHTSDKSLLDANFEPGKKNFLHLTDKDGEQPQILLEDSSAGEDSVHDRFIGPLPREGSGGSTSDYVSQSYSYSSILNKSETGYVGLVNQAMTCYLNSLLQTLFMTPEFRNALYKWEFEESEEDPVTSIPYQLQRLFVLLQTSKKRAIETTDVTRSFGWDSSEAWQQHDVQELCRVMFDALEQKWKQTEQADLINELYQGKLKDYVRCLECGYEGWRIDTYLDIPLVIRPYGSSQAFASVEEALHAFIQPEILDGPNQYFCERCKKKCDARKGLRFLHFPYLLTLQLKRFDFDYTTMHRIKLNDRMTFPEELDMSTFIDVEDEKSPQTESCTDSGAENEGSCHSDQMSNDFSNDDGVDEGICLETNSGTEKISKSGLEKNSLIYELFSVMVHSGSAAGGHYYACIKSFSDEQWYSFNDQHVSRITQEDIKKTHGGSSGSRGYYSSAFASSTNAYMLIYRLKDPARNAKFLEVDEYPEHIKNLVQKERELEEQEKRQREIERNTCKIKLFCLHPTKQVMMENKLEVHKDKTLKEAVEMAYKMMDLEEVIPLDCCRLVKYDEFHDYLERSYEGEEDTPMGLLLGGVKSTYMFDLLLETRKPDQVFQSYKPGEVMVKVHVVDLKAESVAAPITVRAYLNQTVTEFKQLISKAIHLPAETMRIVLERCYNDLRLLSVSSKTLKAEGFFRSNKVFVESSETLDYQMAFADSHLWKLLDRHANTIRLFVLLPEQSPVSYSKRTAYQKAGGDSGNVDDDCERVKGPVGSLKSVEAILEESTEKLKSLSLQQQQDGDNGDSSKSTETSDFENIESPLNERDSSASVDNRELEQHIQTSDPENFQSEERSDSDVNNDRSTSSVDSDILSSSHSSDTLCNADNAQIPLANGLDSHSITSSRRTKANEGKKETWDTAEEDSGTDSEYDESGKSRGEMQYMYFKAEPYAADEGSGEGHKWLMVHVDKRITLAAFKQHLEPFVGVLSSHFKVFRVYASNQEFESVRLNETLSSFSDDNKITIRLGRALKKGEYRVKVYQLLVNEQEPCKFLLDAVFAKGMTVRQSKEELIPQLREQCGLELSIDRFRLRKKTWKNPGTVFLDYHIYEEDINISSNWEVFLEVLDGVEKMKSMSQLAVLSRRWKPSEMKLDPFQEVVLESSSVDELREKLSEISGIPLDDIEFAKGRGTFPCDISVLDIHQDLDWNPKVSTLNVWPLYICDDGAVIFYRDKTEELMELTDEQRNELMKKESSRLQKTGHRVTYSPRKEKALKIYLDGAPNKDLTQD
inactive: [6]; compound concentration: 0.78uM -0.835 | [6]; compound concentration: 1.56uM -0.97 | [7]; compound concentration: 1.56uM -0.399 | [7]; compound concentration: 3.13uM -0.592 | [7]; compound concentration: 6.25uM -0.585 | [7]; compound concentration: 12.5uM -0.654 | [7]; compound concentration: 25uM -0.26 | [7]; compound concentration: 50uM -0.749 | [7]; compound concentration: 100uM -0.609 | [7]; compound concentration: 200uM 0.134 | [8]; compound concentration: 0.78uM -0.545 | [8]; compound concentration: 1.56uM -0.834 | [8]; compound concentration: 3.13uM -0.514 | [8]; compound concentration: 12.5uM -0.725 | [8]; compound concentration: 25uM -0.536 | [8]; compound concentration: 50uM -0.911 | [8]; compound concentration: 200uM -0.929
active: [6]; compound concentration: 3.13uM -1.96 | [6]; compound concentration: 6.25uM -1.31 | [6]; compound concentration: 12.5uM -2.62 | [6]; compound concentration: 25uM -2.65 | [6]; compound concentration: 50uM -1.54 | [6]; compound concentration: 100uM -1.65 | [6]; compound concentration: 200uM -1.87 | [7]; compound concentration: 0.78uM -1.55 | [8]; compound concentration: 6.25uM -1.57 | [8]; compound concentration: 100uM -1.22

Reference: the supplement of paper PMC11732987, “Enantioselective OTUD7B fragment discovery through chemoproteomics screening and high-throughput optimisation” (Communications Chemistry, 2025)
